This is a sample that favours compounds with a hit; in the whole collection about 19% have one here.
HT1080 IDH1KD tx: qHTS for induction of synthetic lethality in tumor cells producing 2HG: qHTS for the HT-1080-IDH1KD cell line | HT-1080 IDH1 knockdown viability, ATP luminescence, 48 h | Potency, µM (top dose mostly 46.1 µM), without a hit: at the highest dose activity, negative = toxicity, most hits filed as cytotoxic | hit rate 2% among 360,000 | AID 686971, 2013;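 also: potency is read from the fitted curve at half-maximal effect; 0% = DMSO wells and -100% = cell-free medium wells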
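Assay cells: HT-1080 with IDH1 knockdown, 750 per well, RPMI/5% FBS. Exposure: 48 h at 37 °C following 2 h pre-incubation. Read: CellTiter-Glo luminescence; fitted concentration-response, curve class assigned.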
DT40 TDP1 CPT: qHTS for Inhibitors of human tyrosyl-DNA phosphodiesterase 1 (TDP1): qHTS in cells in presence of CPT. Potency, µM (highest dose often 46.2 µM), for the others: top-dose activity change, negative = growth inhibition, actives largely listed as inhibitors. AID 686979, 2013. hit rate 12% among 420,000. chicken DT40 Tdp1-/-;hTDP1 cells + 20 nM CPT, ATP luminescence, 48 h; also: potency is read from the fitted curve at half-maximal effect; nearly all actives have a fitted effect of over 55% in size
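Cell growth measured by CellTiter-Glo luminescence after a minimum 48 h, 37 C compound exposure with 20 nM CPT in Tdp1-knockout DT40 cells stably expressing hTDP1, seeded 400/well; qHTS titration format.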
TDP1 cell noCPT: qHTS for Inhibitors of human tyrosyl-DNA phosphodiesterase 1 (TDP1): qHTS in cells in absence of CPT. DT40 Tdp1-/- hTDP1 cells, no CPT, ATP luminescence, 48 h. Potency, µM (top dose mostly 46.2 µM), for the others: at the highest dose activity change, negative = growth inhibition, usual class: inhibitors. hit rate 15% among 420,000. AID 686978, 2013; also: potency is read from the fitted curve at half-maximal effect; nearly all actives have a fitted effect of over 55% in size
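Camptothecin absent (DMSO only). Human TDP1-complemented DT40 knockout cells, 400 cells/well, 37 °C for minimum 48 hr; ATP measured via CellTiter-Glo, 30 min dark incubation, luminescence.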
IL-1B inflam inh: qHTS for Inhibitors of Inflammasome Signaling: IL-1-beta AlphaLISA Primary Screen; THP-1 LPS/ATP IL-1B secretion, AlphaLISA, 16 h; stronger effect = lower value; activity change, % at 57.5 µM; hit rate 4.7% among 360,000; in the data active = activity change below about -50%; inconclusive = mostly about -30% to -49%
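THP-1 cells pretreated 1 hr with compounds (up to 57.5 uM final), then stimulated with LPS (250 ng/mL final) plus ATP (1.25 mM final); secreted IL-1B measured by AlphaLISA after 16 hr, decreased signal indicating inhibition.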
HT1080-NT tox: qHTS for induction of synthetic lethality in tumor cells producing 2HG: qHTS for the HT-1080-NT fibrosarcoma cell line | HT-1080-NT fibrosarcoma viability, CellTiter-Glo ATP luminescence, 48 h | Potency, µM (titrated, usually from 46.1 µM), for the others: at the top dose activity, negative = less viability, actives largely listed as cytotoxic | hit rate 1.6% among 360,000 | AID 686970, 2013;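 also: NT is the 2HG producing partner of a matched IDH1 knockdown line; potency is read from the fitted curve at half-maximal effect; 0% = DMSO-treated cells and -100% = media-only wells without cells; nearly all actives have a fitted effect of over 55% in size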
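HT-1080-NT; 750 cells/well; 5% FBS RPMI; 48 h compound, 37 degrees C; CellTiter-Glo luminescence; curve fitting and curve-class assignment.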
Active calls of the source: *; ? = inconclusive; nt = not tested or not shown; [ ] = remark or other dose. Unless noted, calls follow the shape of the dose curve; as a rule, active = well fitted curve in the direction sought with a large enough effect; inconclusive = small, poorly fitted or top-dose-only effect, or another doubt; inactive = no such curve, though single readings can be large; an effect the other way counts as inactive or inconclusive. Unless noted, % is scaled to controls: 0 for no effect and ±100 for the full control effect.

SMILES	HT1080 IDH1KD tx	DT40 TDP1 CPT	TDP1 cell noCPT	IL-1B inflam inh	HT1080-NT tox
Oc1[nH]c2ccccc2c1N=Nc1cccc(Cl)c1	3.8%	2.1%	0.4%	30.3	0.7%
COc1cc(C2c3c(oc4ccccc4c3=O)C(=O)N2c2ccccn2)cc(OC)c1OC (stereo unspecified)	nt	3.8%	-6.7%	nt	nt
CCOc1ccccc1N1CCN(CC(=O)Nc2ccnn2C2CCCC2)CC1	-2.7%	13µM*	?	4.5	-0.9%
OC1(c2cccc(F)c2)CCN(Cc2ccncc2)CC1	8.6%	-6.7%	-5.7%	9.2	6.8%
COc1cc(C(=O)Nc2ccc(N(C)C)cc2)cc(OC)c1OC	?	20.6µM*	?	-9.5	?
COc1cccc(CNC(=O)c2c(OC)cc(=O)n3c2CCN(C(=O)C2=C(C)OCCO2)CC3)c1	nt	6.6%	-3.9%	nt	nt
CCOC(=O)C1CCN(C(=O)c2c(-c3ccccc3)noc2C)CC1	-2.3%	13.4%	-25.2%	-72.9*	1.4%
CCOc1ccc(NC(=S)N2CCN(CCN3C(=O)c4cccc5cccc(c45)C3=O)CC2)cc1	10.9%	?	25.9µM*	10.7	24.0%
O=C(O)c1ccc2c(=O)n3c(nc2c1)/C(=C/c1ccccc1C(F)(F)F)CCCC3	14.7%	6.7%	0.4%	11.1	?
Cc1cccc(C)c1NC(=O)C1(C)CSCC(=O)N1CCC(C)C (stereo unspecified)	13.5%	5.2%	-4.7%	-15.6	19.4%
CC(=O)Nc1ccc(S(=O)(=O)NCc2cccnc2)cc1	28.1%	3.26µM*	?	24.5	21.5%
CCCC1=C(C(=O)OCC)C(c2ccncc2)n2ncnc2N1 (stereo unspecified)	1.0%	9.1%	-13.7%	5.6	10.6%
OC1CCCN(CC(O)c2ccccc2)C1 (stereo unspecified)	6.4%	-20.8%	-10.5%	-0.9	4.7%
CC1CCCN(S(=O)(=O)c2ccc(NC(=O)Cc3ccc(S(=O)(=O)N4CCOCC4)s3)cc2)C1 (stereo unspecified)	-8.2%	?	18.4µM*	?	-8.9%
O=C(Nc1ccc(CN2CCOCC2)cc1)c1cccc(-c2cc3ccccc3oc2=O)c1	?	16.4µM*	?	?	-25.3%
COc1ccc2c(c1)Cc1cc(NC(=O)c3ccccc3-c3ccccc3C(=O)O)ccc1-2	-8.8%	-9.0%	-1.0%	-10.5	-9.7%
Cc1ccc(C(C)c2c(C)c([N+](=O)[O-])cc(C)c2[N+](=O)[O-])cn1 (stereo unspecified)	-10.2%	?	?	-4.7	-10.5%
CC1=NN(c2ccccc2)C(=O)/C1=C\C=C1/N(C)c2ccccc2C1(C)C	1.9%	?	?	-85.5*	0.2%
COc1ccc(OC(=O)c2ccc(OC)c(S(=O)(=O)N3CCOCC3)c2)cc1	-1.3%	-2.3%	17.0%	13.0	2.0%
CCOc1ccc(CN(C)c2nc(-c3cccnc3)nc3ccccc23)cc1OC	?	13µM*	?	-93.0*	-29.6%
O=C1CC(N2CCN(c3ccccc3O)CC2)C(=O)N1Cc1ccccc1 (stereo unspecified)	0.2%	-18.0%	?	0.0	3.6%
Cc1onc(-c2c(F)cccc2Cl)c1C(=O)OCC(=O)NCc1ccccc1	0.1%	?	?	-25.4	10.4%
CCCN(CCC)C(=O)C1CCCN(S(=O)(=O)c2cc(Br)cc3c2N(C(=O)CC)CC3)C1 (stereo unspecified)	nt	?	20.6µM*	nt	nt
COc1ccccc1C(=O)Nc1ccc2nc3n(c(=O)c2c1)CCCC3	3.6%	?	-25.4%	-9.5	-10.8%
CC(C)N(C(=O)CSc1nnc(CSc2ncccn2)n1C)C(C)C	1.2%	5.2%	-7.8%	-1.8	-1.2%
SMILES	HT1080 IDH1KD tx	DT40 TDP1 CPT	TDP1 cell noCPT	IL-1B inflam inh	HT1080-NT tox
Nn1c(Nc2ccccc2)nc2sc3c(c2c1=O)CCC3	?	1.03µM*	2.91µM*	-2.2	?
COc1ccccc1-c1cnc(C(O)c2ccc(C)cc2C)[nH]1 (stereo unspecified)	-2.7%	-27.8%	?	-9.5	-9.6%
CC(C)CCNC(=O)C1CCN(C(=O)c2cc3sccc3n2Cc2ccc(Cl)cc2)CC1	nt	18.4µM*	9.2µM*	nt	nt
CCOc1ccc(N(CC)S(=O)(=O)c2ccc3c(c2)n(C)c(=O)c(=O)n3C)cc1	-4.1%	-0.8%	-6.2%	-21.3	-4.3%
O=C(NCCc1ccccc1)c1nccc2ccccc12	17.0%	-15.7%	-14.1%	6.0	17.1%
Cc1nc(NCc2c(C)nn(C)c2Cl)sc1-c1ccn(CC2COc3ccccc3O2)n1 (stereo unspecified)	nt	16.4µM*	20.6µM*	nt	nt
Cc1ccc(C(=O)Nc2ccc(Nc3ccccc3)cc2)cc1Br	-26.2%	6.51µM*	4.11µM*	nt	-15.3%
Cc1cc2c3c(c1C)C(=O)C(=O)N3C(C)(C)CC2C (stereo unspecified)	4.5%	-16.0%	?	34.2	-2.6%
COc1ccc(-c2cc3nc(C4CCN(C(=O)OC(C)(C)C)CC4)c(C(=O)Nc4cc(C)cc(C)c4)cn3n2)cc1	nt	?	16.4µM*	nt	nt
CC(CNC(=O)c1cc2cc(S(=O)(=O)N3CCCCC3)ccc2n1C)c1ccccc1 (stereo unspecified)	nt	3.26µM*	11.6µM*	nt	nt
COc1ccccc1NC(=O)c1ccc(-n2ccnc2)c([N+](=O)[O-])c1	20.8%	-8.2%	-23.1%	-0.1	16.4%
COc1ccc(CCNC(=O)C2CCN(C(=O)c3ccc(Br)cc3)CC2)cc1OC	1.7%	3.2%	?	10.0	7.3%
CC(=O)c1ccc(N2CCN(C(=O)c3ccc(Cn4c(=S)[nH]c5ccc(N6CCOCC6)cc5c4=O)cc3)CC2)cc1	-17.5%	3.26µM*	2.59µM*	28.8	-20.2%
O=C(Nc1ccccc1)c1cccc(Cn2cc(C(F)(F)F)ccc2=O)c1	-5.7%	?	20.6µM*	-4.5	2.8%
C#CC[N+](C)(C)CC#Cc1ccc(Cl)cc1	?	-10.7%	-28.7%	-66.8*	?
CCc1nc2c(OCc3ccccc3C(=O)OC)cccn2c1N(C)C(=O)CC(C)C	0.9%	16.4µM*	13µM*	9.9	8.9%
CCc1ccccc1N(CC(=O)N1CCN(c2ccc(F)cc2)CC1)S(C)(=O)=O	8.2%[9.24 µM]	14.6µM*	23.1µM*	1.3	-4.0%
COc1cc(=O)n2c(c1C(=O)NC(C)c1ccco1)CCN(Cc1ccc3nsnc3c1)CC2 (stereo unspecified)	nt	2.7%	4.9%	nt	nt
Cc1ccc(S(=O)(=O)c2cn(Cc3ccccc3)c3cc(N4CCCCC4)c(F)cc3c2=O)cc1	nt	8.2µM*	16.4µM*	nt	nt
O=C1CC(C(=O)N(CC2CCCO2)C(C(=O)NC2CCCCC2)c2ccncc2)CS1 (stereo unspecified)	-4.5%	-17.3%	-13.9%	16.5	2.4%
CN(C)c1ccc(/C=C/c2ccnc3ccc([N+](=O)[O-])cc23)cc1	nt	11.2µM*	?	nt	nt
Cc1ccc(C2NC(=O)c3sc(=S)n(-c4ccccc4)c3N2)cc1 (stereo unspecified)	-23.2%	23.1µM*	-29.8%	12.0	-1.9%
